Measured values taken from PubChem BioAssay AID652115 (Broad Institute, 2013).
The whole screen tested about 330,000 compounds, of which about 3,800 (1.2%) were called active. Cut-off read from the data, not from the text of the source: active = inhibition above about 15%; inconclusive = no clear call, values can overlap the other calls; inactive = below that. The entries come from a sample that favours actives as a whole.

Biological target: NAD-dependent protein deacylase sirtuin-5, mitochondrial (Homo sapiens) (UniProt Q9NXA8)
Sequence (Q9NXA8 whole entry, looked up): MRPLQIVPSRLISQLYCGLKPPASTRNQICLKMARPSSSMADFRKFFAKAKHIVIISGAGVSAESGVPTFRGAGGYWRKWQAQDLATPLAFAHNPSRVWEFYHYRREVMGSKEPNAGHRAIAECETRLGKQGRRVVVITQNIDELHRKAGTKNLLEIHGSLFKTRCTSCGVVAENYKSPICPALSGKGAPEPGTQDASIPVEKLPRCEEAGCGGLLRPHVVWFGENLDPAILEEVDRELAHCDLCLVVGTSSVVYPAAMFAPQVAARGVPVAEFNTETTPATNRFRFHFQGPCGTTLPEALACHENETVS
Test: blockers of sirtuin-5 deacylase activity – biochemical, fluorescence imaging, single point, set 5, primary screen (AID 652115)
Details: Purified SirT5, succinyl-peptide AMC, trypsin-coupled fluorescence; at 15 µM; stronger effect = higher value

inhibition, active:
CC(=O)N(C)C[C@H]1Oc2ncc(-c3cccc(F)c3)cc2C(=O)N([C@@H](C)CO)C[C@H]1C 25.3%
N#CCc1c(C#N)c(N)nc(N2CCCC2)c1C#N 26.2%
CC(C)CC#Cc1ccc2c(c1)O[C@H](CN(C)C(=O)CC1CC1)[C@@H](C)CN([C@@H](C)CO)S2(=O)=O 31.5%
C[C@H]1CN([C@@H](C)CO)S(=O)(=O)c2ccc(C3=CCCC3)cc2O[C@H]1CN(C)C(=O)Nc1ccc2c(c1)OCO2 16.2%
C[C@@H]1CN([C@H](C)CO)C(=O)c2cccc(NC(=O)c3cnccn3)c2O[C@@H]1CN(C)Cc1ccc(C(=O)Nc2ccccc2N)cc1 15.1%
Cc1noc(C)c1S(=O)(=O)N(C)C[C@H]1Oc2ccc(NC(=O)C3CC3)cc2C(=O)N([C@H](C)CO)C[C@@H]1C 20.9%
C=CC1=C(C(=O)O)N2C(=O)[C@@H](NC(=O)/C(=N\OCC(=O)O)c3csc(N)n3)[C@H]2SC1 31.1%
C[C@H](CO)N1C[C@H](C)[C@H](CN(C)Cc2ccc(C(F)(F)F)cc2)Oc2ccc(NS(C)(=O)=O)cc2C1=O 21.5%
NC(=O)Cn1c(=O)oc2ccccc21 23.1%
COC(=O)c1ccc([C@@H](O)[C@H](C)C(=O)CC(=O)OC(C)(C)C)cc1 37.8%
COc1ccccc1S(=O)(=O)N(C)C[C@@H]1Oc2cc(C#CCC3CCCC3)ccc2S(=O)(=O)N([C@H](C)CO)C[C@H]1C 18.3%

inhibition, inactive:
COc1ccc(NC(=O)N[C@H]2CC[C@H](CCn3cc(-c4ccccc4F)nn3)O[C@H]2CO)cc1 -0.072%
CCN(CC(=O)Nc1ccc2c(c1)OCO2)S(=O)(=O)c1ccccc1 -11.2%
COc1ccc(C#Cc2cnc3c(c2)C(=O)N([C@H](C)CO)C[C@H](C)[C@H](CN(C)C(=O)CC2CC2)O3)cc1 8.29%
COCc1cc(N2CCN(C(=O)OC(C)(C)C)C[C@@H]2C)ccc1N1CCN(Cc2ccccc2)[C@H](C)C1 -1.86%
CCN(c1ccccc1)S(=O)(=O)c1ccc(OCC(=O)N2CCCC2)cc1 -0.147%
COCC(=O)N1[C@H](CO)[C@@H](c2ccccc2)[C@H]1CN(C)C(=O)c1ccncc1 3.21%
CN1CCN(C(=O)C[C@H]2CC[C@H]3[C@@H](COC[C@H](O)CN3C(=O)c3ccc(F)cc3)O2)CC1 1.19%
CCCNC(=O)C[C@H]1CC[C@H]2[C@@H](COC[C@@H](O)CN2C(=O)Nc2ccc(Cl)c(Cl)c2)O1 3.46%
C[C@@H]1CN([C@@H](C)CO)C(=O)c2cc(C#C[C@@H](C)O)cnc2O[C@H]1CN(C)CC1CCOCC1 -2.03%
Cc1cc(C)cc(C(=O)NC2C(=O)N3C(C(=O)O)=C(CSc4nnc(C)s4)CSC23)c1 (stereo not given) -0.622%
C[C@@H]1CN([C@@H](C)CO)S(=O)(=O)c2ccc(/C=C/c3ccccc3)cc2O[C@H]1CN(C)C(=O)Nc1cc(F)ccc1F -3.9%
Cc1ccc(S(=O)(=O)N(C)C[C@H]2OCCCC[C@@H](C)Oc3ccc(NC(=O)Nc4ccc(F)cc4)cc3C(=O)N([C@@H](C)CO)C[C@H]2C)cc1 -2.04%
O=C(NCC1CC1)[C@@H]1[C@@H](CO)[C@@H]2Cn3c(ccc(-c4ccccc4)c3=O)[C@H]1N2C(=O)C1CC1 -28%
CCCN1[C@@H]2c3ccc(C4=CCCC4)c(=O)n3C[C@@H]2[C@@H](CO)[C@@H]1C(=O)NCc1ccccn1 -0.978%
COCC#Cc1cnc2c(c1)C(=O)N([C@H](C)CO)C[C@H](C)[C@H](CN(C)C(=O)CCN1CCCCC1)O2 9.41%
CCCN1[C@H](C(=O)N[C@H](C)c2ccccc2)[C@@H](CO)[C@@H]2Cn3c(ccc(-c4ccccc4)c3=O)[C@@H]21 -2.75%
Cc1ccc(C(=O)NCC(=O)NC2CC2)cc1 -1.54%
CO[C@H]1CN(C)C(=O)c2cc(NS(C)(=O)=O)ccc2OC[C@@H](C)N(Cc2ccccc2)C[C@@H]1C -4.85%
O=C(C[C@H]1CC[C@@H]2[C@H](COC[C@H](O)CN2S(=O)(=O)c2ccc(Cl)cc2)O1)N[C@@H]1CCN(Cc2ccccc2)C1 0.669%
O=c1ccnc(Nc2ccc(Cl)cc2)[nH]1 -3.58%
Cc1ccc(S(=O)(=O)Nc2ccc3c(c2)CC(=O)N([C@@H](C)CO)C[C@H](C)[C@H](CN(C)Cc2ccc(C(=O)Nc4ccccc4N)cc2)O3)cc1 3.56%
O=C(C[C@H]1CC[C@H]2[C@@H](COC[C@H](O)CN2Cc2nccs2)O1)NCc1ccc(Oc2ccccc2)cc1 -0.449%
COc1ccc(NC(=O)N(C)C[C@@H]2OCCCC[C@H](C)Oc3ccc(NC(=O)c4ccccc4)cc3C(=O)N([C@H](C)CO)C[C@H]2C)cc1 3.2%
O=C(C1CCCCC1)N1CC2(C1)[C@H](c1ccccc1)[C@H](CO)N2CC1CCCC1 5.17%
O=C(NCC[C@@H]1CC[C@@H](NS(=O)(=O)c2cccc(F)c2)[C@H](CO)O1)C1CC1 -0.786%
C/C=C/c1cnc2c(c1)C(=O)N([C@@H](C)CO)C[C@@H](C)[C@H](CN(C)Cc1cncnc1)O2 -2.68%
Cc1cccc(OC(=O)c2sc3ncn(C)c(=O)c3c2C)c1 6.38%
C[C@@H](NC(=O)C[C@H]1C[C@@H]2c3cc(NC(=O)Nc4ccccc4F)ccc3O[C@@H]2[C@H](CO)O1)c1ccccc1 1.89%
CCOC(=O)[C@]12CCCC=C1N(CCC1=CCCCC1)C(=O)[C@H](CC(=O)N1CCSCC1)C2 0.458%
COCC(=O)N[C@@H]1C[C@@H]2O[C@@H](CO)CC[C@@H]2O[C@@H]1CCc1ccc(-c2ccccc2)cc1 -3.27%
Cc1ccc(F)cc1S(=O)(=O)N[C@@H]1CCN(Cc2ccc(-c3ccccc3)cc2)C1 4.54%
CO[C@H]1CN(C)C(=O)c2cc(NC(=O)c3cnccn3)ccc2OC[C@@H](C)N(CC2CC2)C[C@@H]1C 0.994%
C[C@@H]1CN([C@@H](C)CO)S(=O)(=O)c2ccc(C#CCN(C)C)cc2O[C@@H]1CN(C)C(=O)CC1CC1 1.11%
CCNC(=O)c1cc2c(c(-c3cccc(C4=CCCC4)c3)n1)[C@H](CCO)N([S@@](=O)C(C)(C)C)C2 13.7%
O=C(NCC[C@@H]1CC[C@H](NC(=O)C2CC2)[C@H](CO)O1)c1cnccn1 1.79%
COc1ccccc1NC(=O)Nc1ccc2c(c1)OC[C@H](C)NC[C@H](C)[C@@H](OC)CN(C)C2=O 6.5%
O=C(C1CCCC1)N1CC(=O)N2[C@H](C1)[C@@H](c1ccc(-c3cccnc3)cc1)[C@@H]2CO 1.11%
COCC(=O)N1C[C@H]2[C@@H](c3ccccc31)[C@@H](CO)N2C(=O)NC(C)C 0.583%
C[C@H](CO)N1C[C@H](C)[C@H](CN(C)C(=O)CCC(F)(F)F)OCCCC[C@H](C)Oc2ccc(NS(=O)(=O)c3ccc(F)cc3)cc2C1=O 6.37%
COCC(=O)N1CC(=O)N2[C@H](CO)[C@@H](c3ccc(C#CC4CCCCC4)cc3)[C@@H]2C1 -3.9%
O=C(COC(=O)c1ccccc1)c1ccc2c(c1)OCCO2 0.878%
CC(C)(C)OC(=O)N[C@H](C(=O)OC(C)(C)C)c1ccc(Br)cc1 0.762%
O=C(CSc1nc2ccccc2c(=O)[nH]1)Nc1nc(-c2ccc(Br)cc2)cs1 -5.37%
N#Cc1c(N2CCCCC2)nc(N)c2c(N)nc(SCC(=O)O)cc12 7.29%
